# Measurements reported in PubChem BioAssay AID2546 (National Center for Advancing Translational Sciences (NCATS), 2010).
# The whole screen tested about 310,000 compounds, of which about 11,000 (3.5%) were called active. Roughly 8% stayed inconclusive and do not appear here. Calls come from the whole dose curve; as a rule, active = well fitted inhibition curve with a large enough effect; inconclusive = small, poorly fitted or top-dose-only effect, or effect the other way; inactive = flat fitted curve, though single readings scatter. Many of the other results were omitted from the sample, so actives are more common in it than they were.
# Experiment: VP16 counterscreen qHTS for inhibitors of ROR gamma transcriptional activity;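 note: Gal4-VP16 expression switched on by copper sulfate through the metallothionein promoter; nearly all actives have a fitted effect of over 50% in size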
# Conditions: Drosophila S2 Gal4-VP16 UAS-luciferase, luminescence, 20 h; series mostly up to 53.6 µM; activity, negative = inhibition: at the top concentration
# % is set by controls: 0 for no effect and ±100 for the full control effect; potency is the fitted concentration of half-maximal effect.
SMILES,Potency,"activity, negative = inhibition"
C[C@H]1[C@H]2c3nc4ccccc4n3C[C@H]1ON2C1CCCCC1,,-2.9% (inactive)
COc1cc2c(cc1OC)C(c1cccc([N+](=O)[O-])c1)=NCC2,,-0.612% (inactive)
Cc1ccc(N2CCN(C(=O)c3cccs3)CC2)c(C)c1,,-5.29% (inactive)
Cc1nn(CCCC(=O)NCc2ccccc2Cl)c(=O)c2nccn12,,-1.04% (inactive)
COc1cccc(N2CC(C(=O)Nc3c(C)cccc3C)CC2=O)c1 (centres undefined),,0.144% (inactive)
O=C(CO/N=C/c1ccccc1O)NNC(=O)c1ccccc1Cl,14.1 µM (active),
O=C(NCCc1nnc2ccc(SCC(=O)N3CCOCC3)nn12)c1ccccc1,,-3.82% (inactive)
Cc1ccccc1-n1cc(CNC(=O)C2CCC(=O)N(C3CC3)C2)cn1 (centres undefined),,-2.71% (inactive)
COc1ccc(NC(=O)C2CCN(S(=O)(=O)c3ccc4[nH]c(=O)oc4c3)CC2)c(OC)c1,,-0.696% (inactive)
CC(C)(C)NC(=O)C(=O)NN=C1CCCCCCC1,,13.8% (inactive)
CC(=O)c1ccc(N2CCN(C(=O)C3CCN(S(=O)(=O)c4ccc5c(c4)CC(C)N5C(=O)C4CC4)CC3)CC2)cc1 (centres undefined),,-8.05% (inactive)
Cc1nn(C(C)C(=O)NCCC2=CCCCC2)c(=O)c2nn(-c3ccccc3)c(C)c12 (centres undefined),,8.83% (inactive)
COc1cc(SC#N)ccc1N=Cc1c(C)[nH]n(-c2ccc(C)cc2)c1=O,5.62 µM (active),
Cc1cc(=O)n2nc(N3CCC(C(=O)Nc4c(F)c(F)c(F)c(F)c4F)CC3)sc2n1,,-2.93% (inactive)
CCOC(=O)c1c(-c2ccccc2)csc1NC(=S)NC(=O)c1ccccc1,6.31 µM (active),
CCOc1ccc(-c2noc(CCC(=O)NC3CCCC3)n2)cc1OC,,6.06% (inactive)
O=C(CSc1cccc2cccnc12)N/N=C/c1cccnc1,20 µM (active),
COC(=O)CSc1nnc(NC(=O)CCc2ccccc2)s1,,-9.32% (inactive)
CCOC(=O)C1(CCOc2ccccc2)CCN(Cc2cc(OC)c(O)cc2Cl)CC1,,-6.99% (inactive)
S=c1[nH]nc(-c2cccs2)n1/N=C/c1cccs1,,-3.28% (inactive)
Cc1cc(C)cc(NC(=O)C2CCCN2S(=O)(=O)c2cccc3cccnc23)c1 (centres undefined),,0.608% (inactive)
O=C(COc1ccc2c3c(c(=O)oc2c1)CCCC3)NCC(O)c1ccccc1 (centres undefined),,4.21% (inactive)
C=C1CCN(C(CC(C)C)C(=O)N2CCOCC2)S(=O)(=O)c2ccccc21 (centres undefined),,1.67% (inactive)
O=[N+]([O-])c1ccccc1N/N=C1\CCc2ccccc21,,7.72% (inactive)
CC(=O)NCC(=O)NC1CCCc2c1cnn2-c1ccccc1F (centres undefined),,-5.41% (inactive)
COc1cc(C(=O)NC2CCN(Cc3ccccc3)CC2)cc(Cl)c1OC(C)C,,-9.67% (inactive)
Cc1cc2c(c(=O)n1Cc1ccccc1)C1O[C@](CCCCN3C(=O)c4ccccc4C3=O)(Cc3ccccc31)O2,,-4.77% [at 10 µM] (inactive)

SMILES,Potency,"activity, negative = inhibition"
O=CN1CCN(C(=O)c2ccc3c(c2)OCO3)CC1,,5.96% (inactive)
Cc1ccc(/C=C2\SC(=S)N(CCC(=O)Nc3ccc(O)cc3)C2=O)cc1,,7.84% (inactive)
c1ccc(-c2nc(NCc3ccco3)c3ccccc3n2)cc1,,-86.1% (inactive)
C[C@H](NC(=O)OC(C)(C)C)c1nnc(SCC(N)=O)o1,,8.92% (inactive)
CCN(CC(=O)NC(=O)NCc1ccccc1)Cc1nc2ccccc2c(=O)[nH]1,2.24 µM (active),
COc1ccccc1N1CCN(C(=O)c2cc(=O)c3cc(C)cc(C)c3o2)CC1,,0.888% (inactive)
COc1ccc(CNC(=O)c2cc(C(=O)C3CC3)c[nH]2)cc1,22.4 µM (active),
Cc1cc2oc(=O)cc(CN3CCN(Cc4ccccc4)CC3)c2cc1C,,2.41% (inactive)
S=c1[nH]nc(COc2ccccc2)n1-c1ccccc1,10 µM (active),
CC(C)(C)c1ccc(Cn2nnc3c(=O)[nH]c(C4CCCN(C(=O)c5ccco5)C4)nc32)cc1 (centres undefined),,-1.24% (inactive)
CCc1ccc(NC(=O)CCNS(=O)(=O)c2cccs2)cc1,,5.31% (inactive)
COc1cccc(CN2CCN(Cc3ccc4cccc(F)c4n3)CC2CCO)c1 (centres undefined),,-27.6% (inactive)
N#C/C(=C(/O)COc1cccc2ccccc12)c1nc2ccccc2[nH]1,7.94 µM (active),
Clc1cccc(CN2COc3c(cc(Cl)c4cccnc34)C2)c1,1.41 µM (active),
CCC(=O)/C(=C(/O)c1ccccc1)c1nc2ccccc2[nH]1,,-1.81% (inactive)
CC(C)[C@H](NC(=O)N1CCn2c1nc1ccccc12)C(=O)NCc1ccc2c(c1)OCO2,,2.6% (inactive)
CCc1ccc(NC(=O)CC2C(=O)NCCN2C(=S)Nc2ccccc2)cc1 (centres undefined),,1.61% (inactive)
CCCNC(=O)c1cnc(-c2ccccc2)nc1-c1ccccc1,,14.3% (inactive)
O=C(CCC1CCN(C(=O)c2cccc(Cl)c2F)CC1)Nc1ccccc1,,21.2% (inactive)
Cc1cc(=O)[nH]c(N/N=C/c2ccc3c(c2)OCCO3)n1,,-22.2% (inactive)
Cc1ccnc(SCC(N)=O)n1,,13.3% (inactive)
CC1=CC(C)(C)Nc2ccc(OC(=O)C(Cc3ccccc3)N3C(=O)C4CCCCC4C3=O)cc21 (centres undefined),,10.5% (inactive)
COCCNC(=O)c1ccc2c(c1)ncn2-c1ccc(C)c(Cl)c1,,2.37% (inactive)
C#CC(C)(C)NC(=O)c1cnc(-c2ccccc2)nc1-c1ccccc1,,-20.7% (inactive)
Cc1cc(O)ccc1-c1cnc2ccccc2n1,,-20.2% (inactive)
C=CCOc1c(Br)cc(/C=N\n2nnnc2N)cc1OC,,8.19% (inactive)
COc1cccc(CNS(=O)(=O)c2ccc3c(c2)N(C(C)=O)CCS3)c1,,2.89% (inactive)
